{
  "source": "the supplement of paper PMC3334620",
  "note": "The full ranking holds about 33,000 sequences; the median of “E-score (-0.5 to 0.5)” is about -0.015, and the highest 2% start at about 0.3. The full list was thinned out, with the highest values kept by preference.",
  "data": [
    {"molecular_target": "T1, Abf1 (UniProt P14164)", "T1 sequence": "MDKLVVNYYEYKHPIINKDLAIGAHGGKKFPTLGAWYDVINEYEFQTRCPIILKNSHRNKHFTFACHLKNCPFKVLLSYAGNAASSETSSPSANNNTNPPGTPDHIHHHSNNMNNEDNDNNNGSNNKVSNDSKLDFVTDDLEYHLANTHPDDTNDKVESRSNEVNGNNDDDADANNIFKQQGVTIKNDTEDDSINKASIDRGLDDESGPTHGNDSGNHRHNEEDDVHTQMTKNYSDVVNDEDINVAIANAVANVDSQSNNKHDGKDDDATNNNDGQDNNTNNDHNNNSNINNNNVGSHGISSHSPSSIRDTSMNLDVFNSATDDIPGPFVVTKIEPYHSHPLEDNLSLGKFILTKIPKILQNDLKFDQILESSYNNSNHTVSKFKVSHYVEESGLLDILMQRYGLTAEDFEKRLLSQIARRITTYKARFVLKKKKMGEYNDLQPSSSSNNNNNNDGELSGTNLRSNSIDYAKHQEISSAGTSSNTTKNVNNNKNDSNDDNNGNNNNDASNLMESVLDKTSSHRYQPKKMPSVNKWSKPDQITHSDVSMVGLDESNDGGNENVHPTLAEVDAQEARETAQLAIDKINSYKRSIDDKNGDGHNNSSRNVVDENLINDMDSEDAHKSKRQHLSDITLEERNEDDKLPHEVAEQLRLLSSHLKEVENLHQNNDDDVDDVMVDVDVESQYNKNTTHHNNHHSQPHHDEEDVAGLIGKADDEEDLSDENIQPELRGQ", "assay": "PBM E-score (8-mer binding enrichment) (E-score (-0.5 to 0.5)); higher = stronger / more preferred TF binding", "details": "protein concentration: 200 nM; construct: GST-full length", "summary_of_the_method": "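The E-score, a modified Wilcoxon-Mann-Whitney statistic, was computed by the Universal PBM Analysis Suite for every ungapped eight-base word pooled with its reverse complement. Scans behind it were normalised with masliner after bound GST-tagged yeast transcription factors were detected with fluorescent anti-GST. The proteins, at about 100-200 nM, had been applied to universal all-10-mer Agilent arrays made double-stranded by primer extension.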", "values": [
      {"sequence": "GATTATCA", "PBM E-score": 0.302},
      {"sequence": "TAGTGACA", "PBM E-score": 0.414},
      {"sequence": "ATGATGAA", "PBM E-score": 0.306},
      {"sequence": "CCGAAGGA", "PBM E-score": -0.29},
      {"sequence": "CCGTGAAA", "PBM E-score": 0.381},
      {"sequence": "AGCGTGCA", "PBM E-score": 0.0338},
      {"sequence": "CAGCAGGA", "PBM E-score": -0.0545},
      {"sequence": "CGATGGCG", "PBM E-score": -0.0766},
      {"sequence": "ATTGTCAC", "PBM E-score": 0.398},
      {"sequence": "TCATGACA", "PBM E-score": 0.323},
      {"sequence": "AATGAGAT", "PBM E-score": 0.148},
      {"sequence": "ATGGGGTA", "PBM E-score": -0.00916},
      {"sequence": "ACGTACAG", "PBM E-score": -0.0233},
      {"sequence": "AGTATCAT", "PBM E-score": 0.286},
      {"sequence": "GCCCGAGA", "PBM E-score": -0.194},
      {"sequence": "CTCCCGGA", "PBM E-score": -0.117},
      {"sequence": "CGATCACG", "PBM E-score": 0.298},
      {"sequence": "GGAGCCTA", "PBM E-score": -0.064},
      {"sequence": "AATCACTC", "PBM E-score": 0.224},
      {"sequence": "CCGAACCA", "PBM E-score": -0.231},
      {"sequence": "ACGTATCG", "PBM E-score": 0.212},
      {"sequence": "GAATTAAA", "PBM E-score": 0.00779},
      {"sequence": "CATCGCGA", "PBM E-score": 0.2},
      {"sequence": "ACTGAAAT", "PBM E-score": -0.0641},
      {"sequence": "GACAGGAA", "PBM E-score": 0.0498},
      {"sequence": "CCGCATTC", "PBM E-score": 0.00443},
      {"sequence": "TAGTGTGA", "PBM E-score": 0.137},
      {"sequence": "AGTGATTA", "PBM E-score": 0.351},
      {"sequence": "ACGCCAGA", "PBM E-score": -0.081},
      {"sequence": "AATCACTG", "PBM E-score": 0.204},
      {"sequence": "ACATCATA", "PBM E-score": 0.169},
      {"sequence": "ACGGACGG", "PBM E-score": 0.077},
      {"sequence": "TTTGCAAA", "PBM E-score": 0.0778},
      {"sequence": "ACGACGGG", "PBM E-score": 0.304},
      {"sequence": "CAACGTTC", "PBM E-score": -0.145},
      {"sequence": "GTGATATA", "PBM E-score": 0.395},
      {"sequence": "ACGGTCGC", "PBM E-score": 0.134},
      {"sequence": "GCAAACGC", "PBM E-score": 0.00943},
      {"sequence": "GGCCCGTA", "PBM E-score": 0.0104},
      {"sequence": "GACGCCTC", "PBM E-score": "-0.0456"},
      {"sequence": "AGTACGAT", "PBM E-score": 0.106},
      {"sequence": "AAGCCCCC", "PBM E-score": -0.352},
      {"sequence": "ACATCATC", "PBM E-score": 0.328},
      {"sequence": "CTAAGTGC", "PBM E-score": -0.0207},
      {"sequence": "CAGGCACC", "PBM E-score": -0.178},
      {"sequence": "CGCCGTCA", "PBM E-score": 0.199},
      {"sequence": "ACGACGTG", "PBM E-score": 0.232},
      {"sequence": "ATGACCCC", "PBM E-score": -0.103},
      {"sequence": "CTTTACCC", "PBM E-score": -0.141},
      {"sequence": "GACCAAAA", "PBM E-score": 0.183},
      {"sequence": "ACCCGAGT", "PBM E-score": -0.152},
      {"sequence": "CATAGCAG", "PBM E-score": -0.126},
      {"sequence": "ATCGTTTC", "PBM E-score": 0.325},
      {"sequence": "CAGTCGAG", "PBM E-score": -0.177},
      {"sequence": "GATCGGGC", "PBM E-score": -0.195},
      {"sequence": "ATGCACGC", "PBM E-score": -0.131},
      {"sequence": "AGGCTTAT", "PBM E-score": -0.0827},
      {"sequence": "AGTGACCG", "PBM E-score": 0.125},
      {"sequence": "CTATCAAA", "PBM E-score": 0.121},
      {"sequence": "GTCGTAGA", "PBM E-score": 0.278},
      {"sequence": "ATACTTAG", "PBM E-score": -0.0263},
      {"sequence": "CTCGTACA", "PBM E-score": 0.342},
      {"sequence": "AATAATTA", "PBM E-score": 0.2},
      {"sequence": "GGGTGCTA", "PBM E-score": -0.118},
      {"sequence": "ATCACTAA", "PBM E-score": 0.359},
      {"sequence": "ATACGAAA", "PBM E-score": 0.349},
      {"sequence": "CACGGCTA", "PBM E-score": 0.307},
      {"sequence": "CCGTAAGC", "PBM E-score": 0.0521},
      {"sequence": "ACGTACCA", "PBM E-score": 0.0604},
      {"sequence": "AGGGAGGA", "PBM E-score": -0.187},
      {"sequence": "CCACCGTA", "PBM E-score": 0.341},
      {"sequence": "ACGAAGAC", "PBM E-score": 0.308},
      {"sequence": "AGTGGCAG", "PBM E-score": -0.0869},
      {"sequence": "CGGCGTCA", "PBM E-score": -0.103},
      {"sequence": "TCTTCTCA", "PBM E-score": 0.0808},
      {"sequence": "GTACGGCA", "PBM E-score": 0.222},
      {"sequence": "CATATACC", "PBM E-score": -0.0104},
      {"sequence": "CCGTCATC", "PBM E-score": 0.128},
      {"sequence": "AGTGAAGA", "PBM E-score": 0.129},
      {"sequence": "CGTCATCC", "PBM E-score": 0.167},
      {"sequence": "CCTATGCA", "PBM E-score": 0.018},
      {"sequence": "ATCAGGAC", "PBM E-score": 0.103},
      {"sequence": "CGCCTGAG", "PBM E-score": -0.0541},
      {"sequence": "AACTTAGC", "PBM E-score": 0.0723},
      {"sequence": "CCGCGCAC", "PBM E-score": -0.209},
      {"sequence": "ACTGGTCG", "PBM E-score": -0.0382},
      {"sequence": "AGGACGAA", "PBM E-score": 0.147}
    ]}
  ]
}
